# Laboratory results taken from ChEMBL document CHEMBL3988442, “University of Dundee, Small-Polar-MMV Screening Library” (2021).
# For some of these results: Measured potencies and affinities stand elsewhere.
# Experiments:
# Design in all cases: scale not given: direction of the effect not stated beside the values
# [1] = biological target: Protein translocase subunit SecA (Escherichia coli (strain K12)) (UniProt P10408); assay: Assay to Identify E. coli SecA ATPase Inhibitors; assay type: functional; details: 30 µM
# Chain of Protein translocase subunit SecA (Escherichia coli (strain K12)) (P10408 whole entry): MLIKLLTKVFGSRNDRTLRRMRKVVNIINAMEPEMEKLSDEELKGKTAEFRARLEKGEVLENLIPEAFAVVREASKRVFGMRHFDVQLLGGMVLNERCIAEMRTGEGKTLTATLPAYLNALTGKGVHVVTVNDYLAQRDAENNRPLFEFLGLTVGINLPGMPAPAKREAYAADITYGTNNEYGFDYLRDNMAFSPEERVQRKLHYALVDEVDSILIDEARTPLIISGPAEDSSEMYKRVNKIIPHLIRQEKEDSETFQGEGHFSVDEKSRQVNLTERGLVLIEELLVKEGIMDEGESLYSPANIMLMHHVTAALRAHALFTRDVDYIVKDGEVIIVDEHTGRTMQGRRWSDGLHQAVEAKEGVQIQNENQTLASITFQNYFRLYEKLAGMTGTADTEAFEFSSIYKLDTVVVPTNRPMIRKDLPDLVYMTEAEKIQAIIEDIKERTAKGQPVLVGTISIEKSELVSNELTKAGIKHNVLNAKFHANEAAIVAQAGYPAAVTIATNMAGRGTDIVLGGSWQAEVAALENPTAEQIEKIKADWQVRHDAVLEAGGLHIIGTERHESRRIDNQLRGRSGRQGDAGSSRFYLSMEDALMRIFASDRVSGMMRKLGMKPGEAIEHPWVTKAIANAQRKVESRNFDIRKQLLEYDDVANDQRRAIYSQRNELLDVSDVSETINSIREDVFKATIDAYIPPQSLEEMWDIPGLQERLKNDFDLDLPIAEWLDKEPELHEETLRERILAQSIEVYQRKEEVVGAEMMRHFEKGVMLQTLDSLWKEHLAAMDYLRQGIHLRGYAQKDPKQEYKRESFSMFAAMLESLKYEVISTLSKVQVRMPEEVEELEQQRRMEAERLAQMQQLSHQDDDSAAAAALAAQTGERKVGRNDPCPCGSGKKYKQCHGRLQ
# [2] = biological target: T1, Ubiquitin-activating enzyme e1, putative (Leishmania donovani (strain BPK282A1)) (UniProt E9BSI1); assay: Leishmania donovani Ubiquitin Activating Enzyme (LdE1); assay type: functional; details: 30 µM
# T1 sequence (whole entry): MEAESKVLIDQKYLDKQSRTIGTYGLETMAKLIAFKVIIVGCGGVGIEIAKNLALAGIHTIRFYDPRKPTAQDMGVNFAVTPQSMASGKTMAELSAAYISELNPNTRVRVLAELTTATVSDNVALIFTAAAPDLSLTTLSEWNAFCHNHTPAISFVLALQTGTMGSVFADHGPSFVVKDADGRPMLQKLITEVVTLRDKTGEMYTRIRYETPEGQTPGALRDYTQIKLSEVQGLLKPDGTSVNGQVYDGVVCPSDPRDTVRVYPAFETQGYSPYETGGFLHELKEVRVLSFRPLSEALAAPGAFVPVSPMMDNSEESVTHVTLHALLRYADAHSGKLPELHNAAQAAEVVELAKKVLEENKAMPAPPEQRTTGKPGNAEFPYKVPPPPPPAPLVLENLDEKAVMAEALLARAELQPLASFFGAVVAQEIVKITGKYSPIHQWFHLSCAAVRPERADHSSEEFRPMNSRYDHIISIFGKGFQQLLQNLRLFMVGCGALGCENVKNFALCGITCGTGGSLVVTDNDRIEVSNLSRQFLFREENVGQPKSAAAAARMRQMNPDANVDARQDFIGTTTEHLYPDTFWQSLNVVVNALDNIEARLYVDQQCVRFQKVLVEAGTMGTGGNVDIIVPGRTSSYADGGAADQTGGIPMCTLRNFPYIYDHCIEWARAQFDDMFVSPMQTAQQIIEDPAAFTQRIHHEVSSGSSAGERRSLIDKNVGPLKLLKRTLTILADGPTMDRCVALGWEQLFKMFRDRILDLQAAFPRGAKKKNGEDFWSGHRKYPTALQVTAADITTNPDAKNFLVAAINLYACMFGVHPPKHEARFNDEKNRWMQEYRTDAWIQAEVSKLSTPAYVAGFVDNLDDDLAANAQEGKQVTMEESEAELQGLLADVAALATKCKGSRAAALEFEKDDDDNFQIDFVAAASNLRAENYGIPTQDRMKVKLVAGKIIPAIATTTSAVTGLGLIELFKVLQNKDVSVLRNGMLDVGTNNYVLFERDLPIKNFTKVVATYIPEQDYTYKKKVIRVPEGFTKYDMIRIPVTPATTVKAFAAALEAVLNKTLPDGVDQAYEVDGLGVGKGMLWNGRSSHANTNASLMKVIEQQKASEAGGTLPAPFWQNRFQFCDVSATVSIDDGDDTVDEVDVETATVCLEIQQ
# [3] = biological target: AMP-activated protein kinase, AMPK (Homo sapiens) (UniProt P54646+O43741+P54619+Q9UGJ0+Q9Y478+Q13131+Q9UGI9); assay: AMP-dependent Kinase enzyme assay. An in vitro enzyme assay that detects ADP turnover that is directly proportional to AMPK activity. This uses naive AMPK that is activated during the assay with MK-8722; assay type: functional; details: 30 µM
# [4] = biological target: Sialic acid-binding Ig-like lectin 9 (Homo sapiens) (UniProt Q9Y336); assay: Hs-Siglec9 ALPHAscreen SOP 20170721; details: 10 µM
# Chain of Sialic acid-binding Ig-like lectin 9 (Homo sapiens) (Q9Y336 whole entry): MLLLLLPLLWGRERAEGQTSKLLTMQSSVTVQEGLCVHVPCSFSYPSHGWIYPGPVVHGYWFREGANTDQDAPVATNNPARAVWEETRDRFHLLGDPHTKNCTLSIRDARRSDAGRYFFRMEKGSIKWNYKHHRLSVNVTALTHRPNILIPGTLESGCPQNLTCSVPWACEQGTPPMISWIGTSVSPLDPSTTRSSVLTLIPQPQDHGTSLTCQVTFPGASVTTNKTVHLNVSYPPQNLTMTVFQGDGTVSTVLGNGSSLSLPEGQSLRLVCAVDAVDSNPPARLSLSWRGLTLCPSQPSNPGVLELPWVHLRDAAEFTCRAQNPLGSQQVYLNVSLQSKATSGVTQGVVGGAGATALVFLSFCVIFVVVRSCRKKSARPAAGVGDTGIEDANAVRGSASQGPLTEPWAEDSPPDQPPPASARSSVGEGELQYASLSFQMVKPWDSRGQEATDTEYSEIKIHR
# [5] = tested on: Trypanosoma cruzi; assay: Trypanosoma cruzi phosphomannomutase and mannose-1-phosphate guanylyltransferase assay; assay type: functional; details: 10 µM
# [6] = biological target: T2, Arginase-2, mitochondrial (Homo sapiens) (UniProt P78540); assay: in vitro enzyme assay to detect the production of urea directly proportional to the activity of Arginase II; assay type: functional; details: 33.3 µM; also: in the data most compounds retested in dose-response had high values
# T2 sequence (whole entry): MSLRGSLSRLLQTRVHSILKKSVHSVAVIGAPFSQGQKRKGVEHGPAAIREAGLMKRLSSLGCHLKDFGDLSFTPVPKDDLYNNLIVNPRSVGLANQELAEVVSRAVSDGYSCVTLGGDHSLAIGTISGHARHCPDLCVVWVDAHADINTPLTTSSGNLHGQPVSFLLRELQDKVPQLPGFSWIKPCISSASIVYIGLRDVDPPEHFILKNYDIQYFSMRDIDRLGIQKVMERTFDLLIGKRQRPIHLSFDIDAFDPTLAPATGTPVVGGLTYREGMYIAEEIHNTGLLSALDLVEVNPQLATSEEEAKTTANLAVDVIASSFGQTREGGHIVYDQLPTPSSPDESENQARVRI
# [7] = biological target: T3, Proteasome subunit beta (Trypanosoma cruzi) (UniProt O96673); assay: Trypanosoma cruzi proteasome chymotrypsin-like activity (TcProtChymo) assay.; also: in the data most compounds retested in dose-response had high values; assay type: functional; details: 9.37 µM
# T3 sequence (whole entry): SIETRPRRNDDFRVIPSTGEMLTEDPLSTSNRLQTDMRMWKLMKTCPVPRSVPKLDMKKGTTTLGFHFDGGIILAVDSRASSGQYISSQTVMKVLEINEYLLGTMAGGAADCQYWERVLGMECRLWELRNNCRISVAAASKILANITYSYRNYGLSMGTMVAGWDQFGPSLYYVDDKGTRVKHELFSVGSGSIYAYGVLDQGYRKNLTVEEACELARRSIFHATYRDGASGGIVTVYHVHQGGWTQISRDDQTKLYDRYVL
# [8] = species: Homo sapiens; assay: To identify inhibition of the IFN signalling (Jak-Stat) pathway via expression of an eGFP reporter gene under the control of an IFN-stimulated response element (ISRE) containing MxA promoter.; assay type: functional; details: 30 µM
# [9] = biological target: T4, Tyrosyl-tRNA synthetase, putative (Trypanosoma cruzi (strain CL Brener)) (UniProt Q4DSP6); assay: Trypanosoma cruzi tyrosyl tRNA synthetase (TcYRS) _High Tyrosine SOP; assay type: functional; details: 30 µM; also: in the data most compounds retested in dose-response had high values
# T4 sequence (whole entry): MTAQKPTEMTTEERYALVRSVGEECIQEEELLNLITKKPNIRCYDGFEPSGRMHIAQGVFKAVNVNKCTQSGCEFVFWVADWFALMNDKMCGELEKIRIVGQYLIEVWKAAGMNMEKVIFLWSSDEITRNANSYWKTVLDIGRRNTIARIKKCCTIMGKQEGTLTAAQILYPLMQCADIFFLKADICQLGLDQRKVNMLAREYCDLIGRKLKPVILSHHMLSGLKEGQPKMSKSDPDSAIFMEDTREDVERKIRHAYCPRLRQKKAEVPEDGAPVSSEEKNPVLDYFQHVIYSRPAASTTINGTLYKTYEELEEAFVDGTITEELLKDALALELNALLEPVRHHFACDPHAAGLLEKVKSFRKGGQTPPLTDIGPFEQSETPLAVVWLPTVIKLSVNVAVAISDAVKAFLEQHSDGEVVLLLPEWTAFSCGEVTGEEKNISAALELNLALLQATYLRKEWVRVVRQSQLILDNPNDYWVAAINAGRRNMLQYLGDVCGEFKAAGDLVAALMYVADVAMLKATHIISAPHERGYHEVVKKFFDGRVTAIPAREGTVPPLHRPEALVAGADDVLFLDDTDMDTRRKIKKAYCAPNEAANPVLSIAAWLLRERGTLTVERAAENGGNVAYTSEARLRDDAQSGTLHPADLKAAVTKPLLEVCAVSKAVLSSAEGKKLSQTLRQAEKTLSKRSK
# [10] = biological target: T4, Tyrosyl-tRNA synthetase, putative (Trypanosoma cruzi (strain CL Brener)); assay: Trypanosoma cruzi tyrosyl tRNA synthetase (TcYRS) SOP; assay type: functional; details: 30 µM
# [11] = biological target: Chromo domain-containing protein 1 (Saccharomyces cerevisiae (strain ATCC 204508 / S288c) (Baker's yeast)) (UniProt P32657); assay: ScCHD-1 Enzyme Inhibition Assay; assay type: functional; details: 30 µM; also: in the data most compounds retested in dose-response had high values
# Chain of Chromo domain-containing protein 1 (Saccharomyces cerevisiae (strain ATCC 204508 / S288c) (Baker's yeast)) (P32657 whole entry, the tested form may be a part): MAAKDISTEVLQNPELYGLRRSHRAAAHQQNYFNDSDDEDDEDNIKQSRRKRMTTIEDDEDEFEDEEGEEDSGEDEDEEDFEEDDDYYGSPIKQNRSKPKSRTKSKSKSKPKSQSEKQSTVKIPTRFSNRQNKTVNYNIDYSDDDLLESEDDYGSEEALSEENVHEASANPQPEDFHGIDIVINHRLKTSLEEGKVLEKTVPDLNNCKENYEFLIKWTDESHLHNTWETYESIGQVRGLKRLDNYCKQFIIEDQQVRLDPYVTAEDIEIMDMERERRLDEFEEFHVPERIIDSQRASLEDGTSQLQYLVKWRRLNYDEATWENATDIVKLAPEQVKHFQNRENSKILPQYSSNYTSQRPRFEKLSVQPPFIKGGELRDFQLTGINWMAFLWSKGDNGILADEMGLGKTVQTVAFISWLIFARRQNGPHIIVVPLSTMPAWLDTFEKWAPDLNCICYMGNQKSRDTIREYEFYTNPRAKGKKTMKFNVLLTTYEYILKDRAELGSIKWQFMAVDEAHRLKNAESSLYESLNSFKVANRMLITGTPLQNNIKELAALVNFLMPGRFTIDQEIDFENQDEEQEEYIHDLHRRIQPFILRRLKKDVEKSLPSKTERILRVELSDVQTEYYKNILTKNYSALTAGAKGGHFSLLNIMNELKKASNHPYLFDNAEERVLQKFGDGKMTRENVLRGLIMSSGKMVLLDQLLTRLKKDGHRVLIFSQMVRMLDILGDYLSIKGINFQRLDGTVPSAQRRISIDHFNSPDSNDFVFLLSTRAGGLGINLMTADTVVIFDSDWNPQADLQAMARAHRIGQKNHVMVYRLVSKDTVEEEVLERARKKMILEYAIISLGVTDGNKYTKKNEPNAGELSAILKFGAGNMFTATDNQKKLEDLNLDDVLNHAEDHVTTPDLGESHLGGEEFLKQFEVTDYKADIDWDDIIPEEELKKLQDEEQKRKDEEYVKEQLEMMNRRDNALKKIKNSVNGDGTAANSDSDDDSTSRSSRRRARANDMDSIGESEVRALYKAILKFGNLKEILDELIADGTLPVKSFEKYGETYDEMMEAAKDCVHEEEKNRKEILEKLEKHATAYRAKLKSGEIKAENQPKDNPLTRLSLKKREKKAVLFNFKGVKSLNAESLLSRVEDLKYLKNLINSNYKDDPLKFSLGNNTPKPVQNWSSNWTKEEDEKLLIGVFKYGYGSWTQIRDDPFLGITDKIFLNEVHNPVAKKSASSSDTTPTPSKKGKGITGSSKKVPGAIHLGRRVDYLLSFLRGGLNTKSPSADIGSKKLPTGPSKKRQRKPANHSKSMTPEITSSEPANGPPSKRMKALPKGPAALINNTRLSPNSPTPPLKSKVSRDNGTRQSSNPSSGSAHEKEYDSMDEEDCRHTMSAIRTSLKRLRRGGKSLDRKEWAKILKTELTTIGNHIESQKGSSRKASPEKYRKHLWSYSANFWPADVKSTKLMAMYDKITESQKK
SMILES,Percent Effect [1] [%],Percent Effect [2] [%],Percent Effect [3] [%],Percent Effect [4] [%],Percent Effect [5] [%],Percent Effect [6] [%],Percent Effect [7] [%],Percent Effect [8] [%],Percent Effect [9] [%],Percent Effect [10] [%],Percent Effect [11] [%]
CC(C)OCCN(Cc1cccc(O)c1)C1CCC(O)CC1 (stereo not given),-4.61,0,-1.14,-7.69,-5.96,0.744,4.89,-1.68,0,-1.24,-0.807
Cc1cnn(C2CCCN(C(=O)c3ccc(N(C)C)nn3)C2)c1 (stereo not given),-3.44,15.6,1.44,-3.44,-5.62,-2.85,-1.01,33.7,4.85,12.2,-8.48
Cc1nnc2n1CCN(C(=O)c1cc(Cl)c[nH]1)C2,-3.51,-15.8,7.83,10.9,0.376,1.92,2.84,-3.3,0.49,-4.88,3.54
O=C(N[C@@H]1CN(c2ncccn2)C[C@@H]2CCCO[C@@H]21)c1cnccn1,-0.31,8,1.89,11.3,-1.74,-48.6,7.18,10.6,-7.29,20,-6.1
CNc1nc(CNC(=O)Nc2cccc(F)c2)cs1,-4.85,8.11,-3.94,12.7,-1.39,-4.99,1.62,1.99,5.94,6.1,8.34
